Test results reported in PubChem BioAssay (NCATS).
Inconclusive results are not listed. Where a call stands in place of a potency, no number is given. The source made the active and inactive calls. Calls follow the shape of the dose curve; as a rule, active = well fitted curve in the direction sought with a large enough effect; inconclusive = small, poorly fitted or top-dose-only effect, or another doubt; inactive = no such curve, though single readings can be large; an effect the other way counts as inactive or inconclusive.

Assays:
[1] = biological target: Aldehyde dehydrogenase, mitochondrial (Homo sapiens) (UniProt P05091); test: qHTS for Inhibitors of the Aldehyde Dehydrogenase Family (ALDH2) Primary screen (AID 2061308); also: nearly all actives have a fitted effect of over 55% in size
[2] = biological target: Retinaldehyde dehydrogenase 3 (Homo sapiens) (UniProt P47895); test: qHTS for Inhibitors of the Aldehyde Dehydrogenase Family (ALDH1A3) Primary screen (AID 2061315)

Q: NC(=O)c1ccc(O)c2ncccc12 was tested. Which Potency [1] did it give?
A: inactive

Q: And the Potency [2]?
A: inactive

Q: What does the source list for COc1cccc(-c2ccc(-c3nc4ccccc4c(=O)[nH]3)o2)c1?
A: Potency [1]: inactive; Potency [2]: inactive

Q: For O=C1Nc2ccccc2/C1=C/c1ccc[nH]1, which Potency [1] is on record?
A: inactive

Q: And the Potency [2]?
A: inactive

Q: Which results are given for COc1ccc(-c2nnc(NC(=O)Nc3ccc4ccccc4c3)s2)cc1OC?
A: Potency [1]: inactive; Potency [2]: inactive

Q: For O=C1C2=C(CN1c1ccccc1)NC(Nc1nc3ccccc3o1)=NC2c1ccccc1Cl (configuration not stated), which Potency [1] is on record?
A: inactive

Q: What about the Potency [2] of the same compound?
A: inactive

Q: With O=C(CSc1nnc(-c2cccc(S(=O)(=O)N3CCCC3)c2)n1-c1ccccc1)Nc1ccc(C(=O)O)cc1 as the compound, how does the Potency [1] read?
A: inactive

Q: And the Potency [2]?
A: inactive

Q: Which Potency [1] does the source give for Fc1cnc(-c2ccccc2C(F)F)nc1NCc1ccc(-n2ccnn2)cc1 here?
A: inactive

Q: What about the Potency [2] of the same compound?
A: inactive

Q: For O=C(/C=C/c1ccccc1)OCC1=CC[C@@H]2C(C(=O)O)=CO[C@@H](O[C@@H]3O[C@H](CO)[C@@H](O)[C@H](O)[C@H]3O)[C@H]12, which Potency [1] is on record?
A: inactive

Q: What about the Potency [2] of the same compound?
A: inactive

Q: Cc1cnc(-c2ccccc2C(C)C)nc1NCC1CCN(c2cccnc2)CC1 was tested. Which Potency [1] did it give?
A: inactive

Q: And the Potency [2]?
A: inactive

Q: For COc1cc(F)c(S(=O)(=O)N2CCCN(S(=O)(=O)c3ccc(N)cc3)CC2)c(F)c1, which Potency [1] is on record?
A: inactive

Q: What about the Potency [2] of the same compound?
A: inactive

Q: With COc1ccc(NC(=O)C(OC(=O)CNC(=O)c2ccccc2)c2ccccc2)c(C)c1 (configuration not stated) as the compound, how does the Potency [1] read?
A: inactive

Q: And the Potency [2]?
A: inactive

Q: With COc1cc(OC)cc(C2=Nn3c(nnc3-c3cccc(OC)c3)SC2)c1 as the compound, how does the Potency [1] read?
A: inactive

Q: And the Potency [2]?
A: inactive

Q: What does the source list for O=C1CCCC2=C1C(c1cnccc1C(F)(F)F)N=C(Nc1nc3ccccc3o1)N2 (configuration not stated)?
A: Potency [1]: inactive; Potency [2]: inactive

Q: How did the Potency [1] turn out when O=[S+]([O-])(c1ccc2c(c1)OCCO2)N1CCN([S+](=O)([O-])c2ccc(F)cc2Cl)CC1 was run?
A: inactive

Q: What about the Potency [2] of the same compound?
A: inactive

Q: How did the Potency [1] turn out when CCCn1c(C)nc2c(NC3CCCCC3)nc(C)nc21 was run?
A: inactive

Q: And the Potency [2]?
A: inactive

Q: With CC(C)(C)c1ccccc1Nc1nc(C#N)nc(NC2CCCC2)n1 as the compound, how does the Potency [1] read?
A: inactive

Q: What about the Potency [2] of the same compound?
A: inactive

Q: What does the source list for O=C1c2ccccc2C(=O)N1c1ccncc1?
A: Potency [1]: inactive; Potency [2]: inactive

Q: How did the Potency [1] turn out when CCN(Cc1ccccc1)c1ccc(Br)cn1 was run?
A: inactive

Q: And the Potency [2]?
A: inactive

Q: For COc1ccc(-c2ccc(NC(=O)c3cccs3)cn2)cc1, which Potency [1] is on record?
A: inactive

Q: And the Potency [2]?
A: inactive

Q: Which Potency [1] does the source give for Cc1ccnc(NC(=S)N2CC[C@@H](Nc3cccc(C(F)(F)F)c3)C2)c1 here?
A: inactive

Q: And the Potency [2]?
A: inactive

Q: With N#Cc1c(-c2ccccc2)no[n+]1[O-] as the compound, how does the Potency [1] read?
A: inactive

Q: What about the Potency [2] of the same compound?
A: inactive

Q: Which Potency [1] does the source give for C/C=C/c1ccc2c(c1)[C@@H](C)[C@H](c1ccc(O)cc1)O2 here?
A: inactive

Q: And the Potency [2]?
A: inactive

Q: For CCC(C)/C=C(C)/C=C/C1=CC2=CC(=O)C(C)(O)C(OC(C)=O)C2CO1 (configuration not stated), which Potency [1] is on record?
A: inactive

Q: What about the Potency [2] of the same compound?
A: inactive

Q: Which results are given for O=C(OCC#CCSc1nnc(-c2ccc3ccccc3c2)o1)c1cccs1?
A: Potency [1]: inactive; Potency [2]: inactive

Q: Which results are given for COc1ccc2nc(-c3ccccc3OCc3ccccc3)sc2c1?
A: Potency [1]: inactive; Potency [2]: inactive

Q: With O=C(O)c1ccc(O)c2ncc(N3CCCCC3)cc12 as the compound, how does the Potency [1] read?
A: inactive

Q: What about the Potency [2] of the same compound?
A: inactive

Q: How did the Potency [1] turn out when O=C(NCCc1nc2ccccc2n1CCOc1ccc(Cl)cc1)C1CCCCC1 was run?
A: inactive

Q: And the Potency [2]?
A: inactive

Q: For Cc1cccc(-c2ccc(=O)n(CC(=O)NCCc3ccccc3)n2)c1, which Potency [1] is on record?
A: inactive

Q: And the Potency [2]?
A: inactive

Q: With Cc1cc(NS(=O)(=O)c2ccc(NC(=O)c3ccc(Cl)c(Cl)c3)cc2)no1 as the compound, how does the Potency [1] read?
A: inactive

Q: What about the Potency [2] of the same compound?
A: inactive

Q: With Cc1ccc(OCCn2c(CCNC(=O)Cc3cccc(F)c3)nc3ccccc32)cc1 as the compound, how does the Potency [1] read?
A: inactive

Q: What about the Potency [2] of the same compound?
A: inactive

Q: How did the Potency [1] turn out when COC(=O)[C@H](Cc1ccc(O[S+](=O)([O-])c2cccc3cnccc23)cc1)N(C)[S+](=O)([O-])c1ccc2cnccc2c1 was run?
A: inactive

Q: And the Potency [2]?
A: inactive

Q: CC(C)C[C@@H]1NC(=O)[C@@H](Cc2ccccc2)NC(=O)C(CCCCCC(=O)C2CO2)NC(=O)[C@@H]2CCCCN2C1=O (some centres not stated) was tested. Which Potency [1] did it give?
A: inactive

Q: And the Potency [2]?
A: inactive

Q: For O=C(Nc1ccc2c(c1)OCCO2)Nc1nnc(-c2ccncc2)s1, which Potency [1] is on record?
A: inactive

Q: What about the Potency [2] of the same compound?
A: inactive

Q: COc1ccc([C@H]2[C@H](c3ccccc3)C(=O)N2Cc2ccccc2)cc1COc1ccc(NC(C)=O)cc1 was tested. Which Potency [1] did it give?
A: inactive

Q: And the Potency [2]?
A: inactive

Q: COCCNc1nc(C)nc2c1nc(-c1ccccc1)n2CCCN1CCCCC1C (configuration not stated) was tested. Which Potency [1] did it give?
A: inactive

Q: What about the Potency [2] of the same compound?
A: inactive

Q: What does the source list for C[C@H](N)C(=O)Nc1ccc(Cl)cc1C(=O)c1ccc[nH]1?
A: Potency [1]: inactive; Potency [2]: inactive

Q: O=C(Nc1ccc(Cl)c(S(=O)(=O)N2CCOCC2)c1)c1ccc(S(=O)(=O)N2CCOCC2)cc1 was tested. Which Potency [1] did it give?
A: inactive

Q: What about the Potency [2] of the same compound?
A: inactive

Q: With Clc1ccccc1CSc1nc2ncc(Br)cc2[nH]1 as the compound, how does the Potency [1] read?
A: inactive

Q: What about the Potency [2] of the same compound?
A: inactive

Q: How did the Potency [1] turn out when CC(C)c1ccccc1-c1ncc(N(C)C)c(NCc2ccc(-c3cccnc3)cc2)n1 was run?
A: inactive

Q: What about the Potency [2] of the same compound?
A: inactive

Q: CCCCCCCCn1cc(CN(CC)CC)c2cc(-c3cnc(N)nc3)ccc21 was tested. Which Potency [1] did it give?
A: inactive

Q: And the Potency [2]?
A: inactive

Q: CN(Cc1ccco1)c1ncnc2ccc(-c3cccc(Cl)c3)cc12 was tested. Which Potency [1] did it give?
A: inactive

Q: What about the Potency [2] of the same compound?
A: inactive
